This passage reports growth inhibition, inhibition and outcome results from PubChem BioAssay.

Test [1] in a line: antimalarial activity against Dd2 strain (AID 2302;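 active = growth inhibition above 50% at the single 2 µM test dose, taken to imply half-maximal potency below 2 µM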;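 note: 0% = DMSO untreated growth and 100% = chloroquine plus artemisinin killed control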). As to conditions: P. falciparum Dd2 in RBCs, LDH growth readout, 72 h; at 2 µM; active compounds read high.
The nature of test [2]: human hepatoma cell viability loss – ATP luminescence, cytotoxicity control for P. falciparum antimalarial project, primary screen (AID 2303;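 active = inhibition above 50%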;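 note: 0% = DMSO wells and 100% = digitonin-killed cells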). Particulars: HepG2 viability, 24-48 h, at 10 µM, active compounds read high.
Test [3] deals with L-lactate dehydrogenase (Plasmodium falciparum (isolate CDC / Honduras)) (UniProt Q27743). Description: PfLDH activity inhibition – cell lysate, 3D7 strain, counter-screen for P. falciparum growth inhibition project (AID 2304).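 Note: 0% = vehicle and 100% = reference inhibitor.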 Particulars: P. falciparum 3D7 crude extract, LDH APAD/NBT absorbance; at 2 µM; active compounds read high. In general terms: Counterscreens check selectivity or assay interference.
Chain of L-lactate dehydrogenase (Plasmodium falciparum (isolate CDC / Honduras)) (Q27743 whole entry, looked up): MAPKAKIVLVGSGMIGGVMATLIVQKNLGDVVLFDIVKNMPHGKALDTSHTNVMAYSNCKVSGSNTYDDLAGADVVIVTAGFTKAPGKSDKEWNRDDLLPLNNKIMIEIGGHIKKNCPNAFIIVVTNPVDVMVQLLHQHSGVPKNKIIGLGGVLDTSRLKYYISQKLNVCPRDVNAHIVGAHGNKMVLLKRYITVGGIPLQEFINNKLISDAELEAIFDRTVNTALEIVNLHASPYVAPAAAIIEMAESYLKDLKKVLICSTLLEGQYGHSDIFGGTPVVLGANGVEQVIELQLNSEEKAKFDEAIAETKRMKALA

A short description of test [4]: inhibition of 3D7 malaria parasite growth – strain 3D7 (AID 2306).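 Note: 0% = DMSO wells and 100% = chloroquine plus artemisinin control wells.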 Particulars: P. falciparum 3D7 erythrocytic growth, LDH absorbance, 72 h; at 2 µM; active compounds read high.
Test [5] deals with Calcium-dependent protein kinase 1 (Plasmodium falciparum (isolate 3D7)) (UniProt P62344). Description: PfCDPK1 kinase inhibitors, biochemical, TCAMS library (AID 1159585; cut-off not given, nearly all actives have IC50 up to about 0.98 µM;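 note: inhibitors leave more ATP so luminescence rises with inhibition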). Particulars: recombinant PfCDPK1, Kinase-Glo ATP depletion luminescence.
Chain of Calcium-dependent protein kinase 1 (Plasmodium falciparum (isolate 3D7)) (P62344 whole entry, looked up): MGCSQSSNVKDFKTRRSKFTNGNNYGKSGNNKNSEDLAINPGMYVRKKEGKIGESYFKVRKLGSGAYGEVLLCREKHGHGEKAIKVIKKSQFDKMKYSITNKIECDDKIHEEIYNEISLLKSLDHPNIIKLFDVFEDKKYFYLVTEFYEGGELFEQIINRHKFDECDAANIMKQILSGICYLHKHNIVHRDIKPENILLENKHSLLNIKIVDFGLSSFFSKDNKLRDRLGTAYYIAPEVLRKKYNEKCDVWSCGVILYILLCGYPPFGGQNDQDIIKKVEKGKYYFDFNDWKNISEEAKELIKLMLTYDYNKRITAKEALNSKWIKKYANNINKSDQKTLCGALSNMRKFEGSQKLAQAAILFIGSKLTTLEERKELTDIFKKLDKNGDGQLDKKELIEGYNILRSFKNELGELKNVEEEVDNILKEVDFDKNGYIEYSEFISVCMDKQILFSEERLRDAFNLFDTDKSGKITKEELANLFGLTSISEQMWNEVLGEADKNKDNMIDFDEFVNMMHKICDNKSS
Test [6] deals with Plasmodium falciparum protein kinase 6 (PK6, PF3D7_1337100) (UniProt Q8IDW1). Kind of test: PfPK6 kinase inhibitors, biochemical, TCAMS library (AID 1159586). As to conditions: recombinant PfPK6, Kinase-Glo ATP depletion luminescence. In general terms: Kinase-Glo measures the ATP left after a reaction by luminescence.
Chain of Plasmodium falciparum protein kinase 6 (PK6, PF3D7_1337100) (Q8IDW1 1-305): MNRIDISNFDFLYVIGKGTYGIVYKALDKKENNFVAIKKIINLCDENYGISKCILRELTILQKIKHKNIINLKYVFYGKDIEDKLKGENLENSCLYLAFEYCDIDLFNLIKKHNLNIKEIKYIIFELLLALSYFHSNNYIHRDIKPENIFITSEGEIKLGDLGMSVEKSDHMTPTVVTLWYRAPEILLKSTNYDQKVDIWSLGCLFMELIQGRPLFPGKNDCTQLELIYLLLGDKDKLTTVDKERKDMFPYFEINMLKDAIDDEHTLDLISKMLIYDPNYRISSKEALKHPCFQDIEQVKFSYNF
Test [7] deals with Protein kinase 7 (PK7), Plasmodium falciparum 3D7 (PF3D7_0213400) (UniProt Q7YTF7). Kind of test: inhibition of Plasmodium PK7 catalytic activity – biochemical, TCAMS antimalarial set, Kinase-Glo luminescence (AID 1159587). As to conditions: recombinant PfPK7, Kinase-Glo ATP depletion luminescence.
Chain of Protein kinase 7 (PK7), Plasmodium falciparum 3D7 (PF3D7_0213400) (Q7YTF7 1-343): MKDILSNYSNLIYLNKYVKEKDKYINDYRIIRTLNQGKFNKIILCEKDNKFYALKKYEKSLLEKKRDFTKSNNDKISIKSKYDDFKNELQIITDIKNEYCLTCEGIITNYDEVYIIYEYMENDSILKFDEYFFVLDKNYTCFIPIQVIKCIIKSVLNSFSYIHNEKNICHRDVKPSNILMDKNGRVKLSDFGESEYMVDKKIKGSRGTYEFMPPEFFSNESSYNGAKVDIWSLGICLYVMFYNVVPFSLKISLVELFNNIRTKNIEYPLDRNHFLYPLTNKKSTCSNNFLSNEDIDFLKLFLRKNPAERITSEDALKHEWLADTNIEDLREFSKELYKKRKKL
Test [8] deals with Calcium-dependent protein kinase 4 (Plasmodium falciparum (isolate 3D7)) (UniProt Q8IBS5). Description: PfCDPK4 kinase inhibitors, biochemical, TCAMS library (AID 1159588; cut-off not given, nearly all actives have IC50 up to about 0.91 µM). As to conditions: recombinant PfCDPK4, Kinase-Glo ATP depletion luminescence.
Chain of Calcium-dependent protein kinase 4 (Plasmodium falciparum (isolate 3D7)) (Q8IBS5 whole entry, looked up): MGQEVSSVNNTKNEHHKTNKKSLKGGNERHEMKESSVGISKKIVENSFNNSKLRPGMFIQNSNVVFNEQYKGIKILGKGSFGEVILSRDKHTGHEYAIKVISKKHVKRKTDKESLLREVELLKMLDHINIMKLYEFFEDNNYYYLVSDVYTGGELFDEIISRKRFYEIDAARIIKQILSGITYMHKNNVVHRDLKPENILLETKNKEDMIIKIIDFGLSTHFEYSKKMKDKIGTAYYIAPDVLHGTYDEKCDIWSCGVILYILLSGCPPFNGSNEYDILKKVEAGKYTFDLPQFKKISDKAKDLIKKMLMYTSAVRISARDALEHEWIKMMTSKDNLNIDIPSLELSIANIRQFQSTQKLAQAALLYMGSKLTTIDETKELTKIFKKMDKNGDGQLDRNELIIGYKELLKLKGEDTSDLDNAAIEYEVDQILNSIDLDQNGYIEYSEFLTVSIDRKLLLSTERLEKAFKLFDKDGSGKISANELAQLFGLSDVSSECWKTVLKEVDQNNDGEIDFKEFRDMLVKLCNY

Molecules are shown by their SMILES. A number with no mark means an inactive call. For part of these data: Potency and affinity values are given separately. Calls of active or inactive are those of the source. Unless noted, the rule behind the calls is not given here.

On to `FC(F)(F)c1ccc2nc(-c3ccc(-c4cccc(CN5CCC(CCN6CCCCC6)CC5)c4)cc3)[nH]c2c1`, for which the growth inhibition in test [1] was 96% (active); in test [4], 101% (active). Besides, the inhibition (as a rule, the change of the read-out against control, counted positive when it falls) in test [2] was 100% (active); in test [3] it was -5%. Further, the outcome in test [5], in test [6], in test [7] and in test [8] was inactive.
With `c1ccc2cc(CNCCCN3CCN(CCCNCc4ccc5ccccc5c4)CC3)ccc2c1`, the growth inhibition is 65% (active) in test [1] and 100% (active) in test [4]. The inhibition in test [2] was 60% (active); in test [3], 2%. In addition, the result in test [5], in test [6], in test [7] and in test [8] was inactive.
In the case of `O=C(CCN1C(=O)c2ccccc2C1=O)N1CCN(CC=Cc2ccccc2)CC1`, the growth inhibition in test [1] is 3%; in test [4] it was 87% (active). Besides, the inhibition in test [2] was 10%; in test [3] it was -1%. Further, the result in test [5], in test [6], in test [7] and in test [8] was inactive.
With `NOCCCOc1ccccc1`, the growth inhibition in test [1] was -4%; in test [4], 100% (active). Moreover, the inhibition in test [2] was 20%; in test [3], -4%. Besides, the result in test [5], in test [6], in test [7] and in test [8] was inactive.
Take `CN1CCN(CCCN(Cc2ccc(-c3ccc(CNCc4ccc5c(c4)OCO5)cc3)cc2)C(=O)CCC2CCCC2)CC1`: the values for the growth inhibition in test [1] and in test [4] were 85% (active) and 99% (active), respectively. For the same compound, the inhibition in test [2] was 55% (active); in test [3], 8%. For the same compound, the result in test [5], in test [6], in test [7] and in test [8] was inactive.
Turning to `CCCCCCc1cc2cc(-c3nc(-c4ccc(OC)cc4)cs3)c(=O)oc2cc1O`, the growth inhibition in test [1] is 93% (active); in test [4], 97% (active). Moreover, the inhibition in test [2] is 45%; in test [3] it was -6%. Besides, the result in test [5], in test [6], in test [7] and in test [8] was inactive.
For `O=S(=O)(NCCN1CCCC1)c1ccc(-c2ccc(CNCc3ccc(F)cc3)cc2)s1`, the growth inhibition was 44% in test [1] and 101% (active) in test [4]. Further, the inhibition was 42% in test [2] and 6% in test [3]. The outcome in test [5], in test [6], in test [7] and in test [8] was inactive.
With `CC(C)c1ccc(CN2CCC(NC(=O)c3ccc(-c4ccccc4F)s3)CC2)cc1`, the growth inhibition in test [1] is 13%; in test [4], 81% (active). Besides, the inhibition in test [2] was 46%; in test [3], 2%. Also, the outcome in test [5], in test [6], in test [7] and in test [8] was inactive.
As to `CCc1nn2c(Nc3ccncc3)cc(C)nc2c1-c1ccccc1`, the growth inhibition was 98% (active) in test [1] and 100% (active) in test [4]. Further, the inhibition in test [2] was 4%; in test [3] it was 0%. For the same compound, the result in test [5], in test [6], in test [7] and in test [8] was inactive.
Take `O=C(NC(CCCN1CCC(c2ccccc2)CC1)c1ccc(Cl)c(Cl)c1)c1cc(C(F)(F)F)cc(C(F)(F)F)c1` (centres undefined): the growth inhibition was 87% (active) in test [1] and 92% (active) in test [4]. For the same compound, the inhibition in test [2] was 33%; in test [3], 3%. The result in test [5], in test [6], in test [7] and in test [8] was inactive.
`CC(C)C[C@H](NC(=O)c1cccc(F)c1)C(=O)N[C@H](/C=N/NC(=O)c1ccccc1)CCc1ccccc1`: the growth inhibition was 71% (active) in test [1] and 93% (active) in test [4]. Besides, the inhibition in test [2] is 0%; in test [3], 2%. In addition, the outcome in test [5], in test [6], in test [7] and in test [8] was inactive.
Take `COc1ccc2ncc(C#N)c(CCN3[C@@H]4CC[C@H]3CC(NCc3ccc5c(n3)NC(=O)CS5)C4)c2c1` (some centres undefined): the growth inhibition in test [1] is 27%; in test [4], 95% (active). The inhibition in test [2] was 6%; in test [3], -1%. Besides, the result in test [5], in test [6], in test [7] and in test [8] was inactive.
In the case of `CC1(C)N=C(N)N=C(N)N1OCCCNC(=O)c1ccc(C(=O)NCCCON2C(N)=NC(N)=NC2(C)C)cc1`, the growth inhibition is 96% (active) in test [1] and 91% (active) in test [4]. The results for the inhibition in test [2] and in test [3] were 0% and 3%, respectively. The outcome in test [5], in test [6], in test [7] and in test [8] was inactive.
Turning to `O=C(Cc1cnc[nH]1)Nc1cccc(-c2cccc(-c3nc4ccc(F)cc4[nH]3)c2)c1`, the growth inhibition was 97% (active) in test [1] and 101% (active) in test [4]. Besides, the inhibition in test [2] is 21%; in test [3], 2%. For the same compound, the result in test [5], in test [6], in test [7] and in test [8] was inactive.
In the case of `CCc1ccc(-c2cnc(N)c3cc(-c4ccnc(N)n4)ccc23)cc1`, the figures for the growth inhibition in test [1] and in test [4] were 70% (active) and 92% (active), respectively. Besides, the inhibition in test [2] was 37%; in test [3], 0%. In addition, the result in test [5], in test [6], in test [7] and in test [8] was inactive.
For `COc1cc(NCCCNC(=O)c2ccc(Cl)c(Cl)c2)nc2ccccc12`, the growth inhibition was 101% (active) in test [1] and 99% (active) in test [4]. The inhibition in test [2] is 48%; in test [3] it was 5%. Also, the result in test [5], in test [6], in test [7] and in test [8] was inactive.
Regarding `COc1cc(Nc2ncc3c(C)nc(-c4cc5ccccc5[nH]4)n3n2)cc(OC)c1OC`, the growth inhibition in test [1] is 65% (active); in test [4], 91% (active). Further, the inhibition in test [2] is 19%; in test [3], 7%. For the same compound, the outcome in test [5], in test [6], in test [7] and in test [8] was inactive.
Consider `CN1CCN(c2ccc(-c3nc4c(C(N)=O)c(OCc5cc(Cl)cc(Cl)c5)ccc4[nH]3)cc2)CC1`, for which the results for the growth inhibition in test [1] and in test [4] were 85% (active) and 100% (active), respectively. The inhibition in test [2] is 45%; in test [3] it was -2%. The result in test [5], in test [6], in test [7] and in test [8] was inactive.
